HGIII-sPLA2 inh = Blocks human group III sPLA2 activity; 0.56% of 370,000 active; inhibition, % at 12.2 µM; QFRET BODIPY PC-A2 liposome hydrolysis, fluorescence;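 active = inhibition above mean plus 3 SD of compounds lying within the high and low control bounds, cut at about 19% in these data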;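 also: 0% = median of test compound wells and 100% = no enzyme DMSO wells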
Target sequence (Q9NZ20 whole entry, looked up): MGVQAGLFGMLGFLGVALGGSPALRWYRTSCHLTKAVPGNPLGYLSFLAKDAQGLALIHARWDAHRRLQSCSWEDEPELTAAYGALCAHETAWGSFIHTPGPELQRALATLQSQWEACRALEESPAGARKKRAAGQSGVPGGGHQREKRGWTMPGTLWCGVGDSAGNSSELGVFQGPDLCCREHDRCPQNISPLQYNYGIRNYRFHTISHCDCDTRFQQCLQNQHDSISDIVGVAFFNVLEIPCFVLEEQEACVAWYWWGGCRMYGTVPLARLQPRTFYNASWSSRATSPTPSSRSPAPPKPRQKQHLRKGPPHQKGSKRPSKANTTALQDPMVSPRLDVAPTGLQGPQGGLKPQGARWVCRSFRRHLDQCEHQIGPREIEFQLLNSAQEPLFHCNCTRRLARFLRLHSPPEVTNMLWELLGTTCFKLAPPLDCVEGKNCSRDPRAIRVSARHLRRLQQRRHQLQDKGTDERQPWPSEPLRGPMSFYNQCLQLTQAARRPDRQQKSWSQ
ADAM17 inh = ADAM17 inhibition, QFRET primary screen; P78536; recombinant ADAM17, EDANS/DABCYL FRET peptide cleavage; inhibition, % at 6.95 µM; 0.83% of 370,000 active;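 active = inhibition above the mean of compounds lying between control limits plus 3 SD, set per campaign, cut at about 8.5% in these data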;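 also: 0% = DMSO-only wells as the low control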
NRP1-CendR mod = modulators of CendR peptide binding to human neuropilin-1; inhibition, % at 25 µM; AID 602438; O14786; FAM-RPARPAR peptide binding to NRP-1, fluorescence polarization; 0.85% of 360,000 active;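 active = inhibition or corrected inhibition above about 18%, plus a signal ratio from 0.5 to 1.5, limit read from the data, passing the limit was not always enough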
KLK7 zymogen act = proKLK7 (human) activation, primary screen. purified proKLK7, EDANS-DABCYL substrate fluorescence; 100% is mature enzyme control, 0% vehicle. P49862. activation, % at 7 µM. 0.9% of 370,000 active. AID 652039;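 active = activation above the mean of all tested compounds plus 3 SD, computed per campaign excluding outliers beyond control limits, cut at about 13% in these data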
ADAM10 inh = inhibitors of human ADAM10. AID 720582. 0.62% of 370,000 active. O14672. inhibition, % at 7 µM. recombinant ADAM10, EDANS/DABCYL FRET peptide cleavage, 3 h;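 active = inhibition above a per-campaign cutoff equal to the mean of compounds falling between control-based bounds plus 3 SD, cut at about 20% in these data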;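 also: 0% = DMSO wells while the 100% control is not disclosed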
The depositor's hits bear a star; i = inactive; nt = no result given. This is a sample that favours compounds with a hit; in the whole collection about 3.4% have one here.

SMILES | HGIII-sPLA2 inh | ADAM17 inh | NRP1-CendR mod | KLK7 zymogen act | ADAM10 inh
Cc1cc(S(=O)(=O)N(Cc2ccc(F)cc2)CC2CCCO2)ccc1-n1cnnn1 (stereo unspecified) | -1 | -2 | -4 | 0 | -1
C[C@@H](C(=O)Nc1ccc(SC(F)F)cc1)N1C(=O)C2CCCCC2C1=O (stereo partly specified) | -10 | 0 | 22* | 0 | 9
COc1ccc(C(=O)CSc2nnc(-c3cccnc3)n2-c2ccccc2)cc1 | -25 | 1 | nt | 0 | -2
COC(=O)c1ccc2c(C3(c4c[nH]c5ccccc45)CCN(C(=O)OC(C)(C)C)CC3)c[nH]c2c1 | -27 | -18 | nt | -1 | -82
CC1(c2ccc(OC(F)F)cc2)NC(=O)N(CC(=O)Nc2ccc(OC(F)F)cc2)C1=O (stereo unspecified) | -25 | 3 | 18* | 1 | 8
COc1cccc(C(=O)N[C@H](C(=O)N2CCC[C@H]2C(=O)NC2CCCC2)C2CCCCC2)c1 | 1 | 2 | nt | 0 | -1
O=[N+]([O-])c1cc(-c2csc(NCCc3nc4cc(Cl)c(Cl)cc4n3CCCO)n2)ccc1Cl | -4 | 1 | 31* | 0 | 8
COC(=O)C1=C(C)N(Cc2ccccc2C(F)(F)F)C(=NCc2cc(OC)c(OC)c(OC)c2)NC1c1cccc(C(F)(F)F)c1 (stereo unspecified) | -12 | 0 | nt | 0 | -2
COc1ccc(-n2c(CNC(=O)c3cccs3)n[nH]c2=S)cc1 | 4 | 0 | 31* | 0 | 4
COc1cc(C(=O)OCC(=O)Nc2c(F)c(F)c(F)c(F)c2F)cc(OC)c1OC | -4 | 0 | 21* | -1 | 1
CCCNC(=S)Nc1cccc(C(F)(F)F)c1 | 6 | -1 | 25* | 0 | 5
CC(C)(C)OC(=O)NCCCC[C@H](NC(=O)c1nc[nH]c1C(=O)N[C@@H](CCCCNC(=O)OC(C)(C)C)C(=O)OC(C)(C)C)C(=O)OC(C)(C)C | -5 | 0 | 14 | 0 | 11
CC(OC(=O)c1ccc(=O)n(Cc2ccccc2)n1)C(=O)Nc1cccc(Cl)c1 (stereo unspecified) | -9 | -2 | 17* | 0 | 0
CCN(C[C@@H]1[C@@H](c2ccccc2)[C@H](CO)N1S(C)(=O)=O)C(=O)C1CCC1 | 4 | -2 | nt | 0 | -4
O=C1CSC(c2cn(-c3ccccc3)nc2-c2cccs2)N1CC1CCCO1 (stereo unspecified) | -6 | -3 | 32* | 0 | 6
COc1ccc(CN2CCC(n3nccc3NC(=O)C3CC3)CC2)cc1O | 3 | -9 | 23* | 0 | -9
C[C@@H]1CCCCO[C@H](CN(C)C(=O)NC2CCCCC2)[C@@H](C)CN([C@H](C)CO)C(=O)c2cc(NC(=O)c3ccccc3)ccc2O1 | -4 | -1 | -28 | 0 | -9
CC1(c2nnc(-c3ccc(Cl)cc3)o2)CC(c2cccc(Cl)c2)=NO1 (stereo unspecified) | -1 | 4 | 25* | 0 | 8
Cc1ccc(NC(=O)C(C)N2C(=O)C3C4CC(C(Br)C4Br)C3C2=O)cc1 (stereo unspecified) | -40 | 5 | 32* | 0 | 5
COc1cc(C(=O)OCCCOC(=O)c2cc(OC)c(OC)c(OC)c2)cc(OC)c1OC | -11 | 2 | 22* | 0 | 5
COc1ccc(CN(C)C(=O)CNC(=O)c2sc3ccccc3c2Cl)c(OC)c1OC | -2 | -1 | 46* | -1 | -2
CC1(C)C=C2C(N(Cc3ccc4c(c3)OCO4)C(=N)N2C(=O)OCc2ccccc2)n2c(=O)n(-c3ccccc3)c(=O)n21 (stereo unspecified) | 11 | -4 | nt | nt | -7
NC1=C(Br)C(=O)c2ncccc2C1=O | 11 | 0 | 28* | -1 | -21
N#Cc1c(C(F)(F)F)cc(-c2ccc(Cl)cc2)[nH]c1=O | -25 | i | 8 | 21* | i
C[C@H]1C2CC(OC(=O)Nc3ccc4c(c3)OCO4)C(C2)[C@H]2CCCCN21 (stereo partly specified) | 9 | 2 | nt | -1 | 4
SMILES | HGIII-sPLA2 inh | ADAM17 inh | NRP1-CendR mod | KLK7 zymogen act | ADAM10 inh
CC(Sc1nnnn1C1CC1)C(=O)N1c2ccccc2NC(=O)C1(C)C (stereo unspecified) | 3 | 1 | 26* | 0 | -8
O=c1oc2c3c4c(cc2s1)CCCN4CCC3 | 3 | -2 | 36* | -1 | -2
COc1ccc(-c2nc3ccccc3c(=O)[nH]2)cc1 | 9 | -3 | 8 | -1 | 0
CSCC[C@@H](C(=O)NCc1cccs1)N1Cc2ccccc2C1=O | 5 | -2 | 21* | 0 | -9
C=CCOCCN1C(=O)C2C(c3ccccc3)C=CC(c3ccccc3)C2C1=O (stereo unspecified) | -20 | -1 | 1 | 0 | 0
CC(=O)C1=C(C)N(Cc2ccc(Br)cc2)C(=S)NC1c1cccc(Cl)c1 (stereo unspecified) | -3 | 3 | nt | 0 | 15
COc1cc(NC(=O)c2csc(N)n2)cc(C(=O)Nc2cccc(C(F)(F)F)c2)c1 | -5 | 6 | -13 | 0 | -2
CN(N)c1nc(-c2ccccc2)nnc1C(F)(F)F | -4 | -2 | 34* | 0 | 8
O=C1N2Cc3ccccc3C2CS(=O)(=O)N1CCc1ccccc1 (stereo unspecified) | 2 | 0 | nt | 1 | 7
Cc1[nH]cnc1/C=N\NC(=O)c1cccc(S(=O)(=O)N(C)C)c1 | 9 | 2 | nt | 0 | -6
COc1ccc2cc(C(=O)/C=C/c3cc(OC)c(OC)c(OC)c3)ccc2c1 | -5 | -2 | 27* | -10 | -6
CC(=O)NC(=S)Nc1ccc(NC(=S)NC(=O)c2cccs2)cc1 | 6 | -3 | 2 | 0 | 3
Cc1cc(C)c(C#N)c(N2CCN(CCOc3ccc(Cl)cc3)CC2)n1 | -2 | -1 | 27* | 0 | -2
COc1cccc(CN(C)S(=O)(=O)c2ccc3c(c2)OCCO3)c1 | 2 | -2 | 19* | 0 | -8
O=C(O)Cn1ncn(-c2ccc(OC(F)(F)F)cc2)c1=O | -2 | -4 | 26* | 0 | -8
Cc1ccccc1CNC(=S)OC1CCC12CCC(c1ccccc1)CC2 (stereo unspecified) | 4 | -3 | nt | 0 | -5
CCOC(=O)c1[nH]c2ccc(Br)cc2c1NC(=O)CCN1CCCC(C)(C)C1 | -14 | -1 | 29* | 0 | 1
CCOc1ccc(NS(=O)(=O)c2ccc(N)cc2)cc1 | 3 | 1 | 9 | 0 | 0
CS(=O)(=O)c1cnc(-c2ccccc2)nc1Oc1ccc(Cl)cc1 | -1 | 0 | 23* | -1 | 2
CC(/C=N\NC(=O)c1cccnc1)c1ccccc1 (stereo unspecified) | 9 | -2 | 33* | 0 | 0
O=C(Nc1cc(Sc2nc3ccccc3s2)cc([N+](=O)[O-])c1)c1ccccc1 | -1 | 5 | -6 | -1 | 8
Nc1cc(C(=O)O)c(N)c2c1C(=O)c1ccccc1C2=O | nt | nt | 57* | nt | nt
O=C(OC12CCCN(C1)/C(=C/c1ccccc1)C2)c1cccc(F)c1 (stereo unspecified) | -3 | 4 | nt | 0 | 7
COc1ccc(NC(=O)Cn2nnc(C(=O)NCc3cccs3)c2N)c(OC)c1 | 4 | -5 | -4 | 0 | -3

From PubChem
